High-throughput results deposited in PubChem BioAssay by The Scripps Research Institute Molecular Screening Center.
Shown are actives, neighbours in structure and some others; about 2.3% of the full set was active somewhere.
M1 PAM: potentiates human M1 receptor response to acetylcholine; P11229; CHO-K1 hM1, Fluo-8 calcium fluorescence, ACh EC20; 0% = ACh EC20, 100% = maximal ACh; activation, % at 3 µM; 360,000 compounds, 0.088% hits; AID 588819; in the data active = activation above about 19%, passing the limit was not always enough
Target sequence (P11229 whole entry, looked up): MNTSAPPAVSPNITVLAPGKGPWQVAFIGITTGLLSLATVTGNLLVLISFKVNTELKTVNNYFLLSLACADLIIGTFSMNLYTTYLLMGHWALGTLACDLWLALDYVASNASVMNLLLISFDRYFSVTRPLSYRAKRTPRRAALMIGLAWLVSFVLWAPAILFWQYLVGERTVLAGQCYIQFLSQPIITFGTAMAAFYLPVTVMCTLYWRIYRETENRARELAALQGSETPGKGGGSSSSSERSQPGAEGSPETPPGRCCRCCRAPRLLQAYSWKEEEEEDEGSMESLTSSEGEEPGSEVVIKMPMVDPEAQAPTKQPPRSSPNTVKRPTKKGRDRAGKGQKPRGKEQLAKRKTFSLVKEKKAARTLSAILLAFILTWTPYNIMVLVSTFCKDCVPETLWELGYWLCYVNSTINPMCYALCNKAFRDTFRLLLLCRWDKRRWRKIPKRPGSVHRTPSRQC
CHO-K1 Ca antag: nonselective inhibitor or artifact in parental CHO-K1 cells. ATP-induced calcium, Fluo-8 fluorescence. inhibition, % at 3 µM. 360,000 compounds, 0.6% hits. AID 602250;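 active = inhibition above a per-plate cutoff, the plate's mean sample inhibition plus 3 SD, cut at about 24% in these data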
M1 PAM parental: M1 PAM counterscreen hit in parental CHO-K1 cells. ATP EC20, Fluo-8 calcium fluorescence; 0% at ATP EC20, 100% at ATP max. activation, % at 3 µM. 360,000 compounds, 0.02% hits. AID 602247;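 active = activation above the run cutoff, the mean activation of all test compounds plus 3 SD, cut at about 40% in these data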;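 also: peak over basal fluorescence ratio in a 140 s read after ATP addition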
M1 ag parental: nonselective activator or artifact in parental CHO-K1 cells; Fluo-8 calcium fluorescence; scaled to maximal ATP response, vehicle zero; activation, % at 3 µM; 360,000 compounds, 0.48% hits; in the data active = activation above about 15%;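 also: untransfected CHO-K1 host cells lacking M1 receptor as counterscreen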
CHRM1 agonist: activates human CHRM1 receptor. P11229. CHO-K1 hM1, Fluo-8 calcium fluorescence, agonist mode; 0% DMSO, 100% acetylcholine EC100. activation, % at 3 µM. 360,000 compounds, 0.33% hits;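 active = activation above the run's mean compound activation plus 3 SD, cut at about 16% in these data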;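 also: peak over basal fluorescence ratio within a 140 s kinetic read after compound addition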
CHRM1 antagonist: blocks human M1 muscarinic receptor | CHO-K1 hM1, Fluo-8 calcium fluorescence, ACh EC80 antagonist | inhibition, % at 3 µM | 360,000 compounds, 1.3% hits | AID 588852;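 active = percent inhibition above its own plate's cutoff, namely the mean of that plate's compound wells plus 3 SD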;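 also: peak over basal fluorescence ratio during 140 s after agonist addition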
A number is an active result; - = inactive; . = no result given.

SMILES | M1 PAM | CHO-K1 Ca antag | M1 PAM parental | M1 ag parental | CHRM1 agonist | CHRM1 antagonist
COc1ccc(Nc2nnc(-c3ccc(O)cc3)c3ccccc23)cc1 | - | - | - | - | - | 59
Cc1cc(/C=C2\C(=N)N3C(SCc4ccccc4)=NSC3=NC2=O)c(C)n1Cc1ccccc1 | - | - | - | - | - | -
CCOC(=O)c1ccc(NC(=S)N2CCC(C(N)=O)CC2)cc1 | - | - | - | - | - | -
CNC(=O)C(=O)NCC1OCCN1S(=O)(=O)c1ccc(C)cc1 (centres undefined) | - | - | - | - | - | -
COc1ccc(/C=C2\SC(=S)N(CC3CCCO3)C2=O)cc1 (centres undefined) | - | - | - | - | - | -
O=[N+]([O-])c1ccc(N(CC2CO2)S(=O)(=O)c2ccccc2)cc1 (centres undefined) | - | - | - | - | - | -
COc1ccc(S(=O)(=O)Nc2cccc(N(C)S(C)(=O)=O)c2)cc1Br | - | - | - | 16 | - | -
COC(=O)Cn1c(=O)n(CCc2ccccc2)c(=O)c2c3c(sc21)CCCC3 | - | - | - | - | - | 77
CCC1CCCCN1CCCNC(=O)CNC(=O)c1nn(-c2ccc(OC)cc2)c(=O)c2ccccc12 (centres undefined) | - | - | - | - | - | 39.9
O=C1C(=O)N(CCCn2ccnc2)C(c2ccc([N+](=O)[O-])cc2)/C1=C(\O)c1ccc2c(c1)OCCO2 (centres undefined) | - | - | - | - | - | -
Cc1cc(C)cc(OCC(=O)OCC(=O)N(CC(C)C)c2c(N)n(Cc3ccccc3)c(=O)[nH]c2=O)c1 | - | - | - | - | - | -
O=C(Nc1nc(-c2cc3ccccc3o2)cs1)c1ccc(S(=O)(=O)N2CCCC2)cc1 | - | - | - | - | - | -
COC(=O)c1ccc2[nH]c(C)cc(=O)c2c1 | - | - | - | - | - | 69
CN(C)CCOc1ccccc1-c1ccccc1 | - | - | - | - | - | 45
Cc1cc(C)n2nc(SCc3cccc(S(=O)(=O)N(C)C)c3)nc2n1 | - | - | - | - | - | -
COc1ccc(C(=O)Nc2cccc(C)c2)cc1S(=O)(=O)N1CCOCC1 | - | - | - | - | - | -
CCC(C)[C@@H](NC(=O)OC(C)(C)C)c1nnc(S(=O)(=O)Cc2cccc(C)c2)o1 (some centres undefined) | - | 26.5 | - | - | - | -
Cc1ccc(C(=O)NCCCNC(=O)Cc2ccccc2)cn1 | - | - | - | - | - | -
CC[C@H](C)Cc1cn([C@@H](CCCN=C(NC(=O)OC(C)(C)C)NC(=O)OC(C)(C)C)C(=O)NCCCCCCCCCCC(=O)N2CCN(C(=O)OC(C)(C)C)CC2)nn1 | - | - | - | - | - | -
Cn1c(SCC(=O)Nc2ccccc2)nc2c([nH]c3ccccc32)c1=O | - | - | - | - | - | 34.9
C=CCN(C(=O)CN1CCCCC1)c1nc(-c2ccccc2)cs1 | - | - | - | - | - | 25
CN(C(=O)CSc1nc(-c2cccs2)nc2ccccc12)C1CCS(=O)(=O)C1 (centres undefined) | - | - | - | - | - | -
N#Cc1c(-c2cccs2)cc(-c2cccs2)[nH]c1=O | - | - | 40 | - | - | -
COc1ccc(OCC(=O)OC2CCN(C)CC2)cc1 | - | - | - | - | - | -
CNc1snc(C)c1C(=O)OCC(=O)c1ccc(OC)c(F)c1 | - | - | - | - | - | 40
SMILES | M1 PAM | CHO-K1 Ca antag | M1 PAM parental | M1 ag parental | CHRM1 agonist | CHRM1 antagonist
C=CC[N+]1(CC#CCOC(c2ccccc2)c2ccccc2)CCOCC1 | - | - | - | - | - | 49.2
COC1=CC(=NCl)C=CC1=NCl | - | - | - | - | - | -
Cc1csc2ncnc(N3CCN(S(=O)(=O)c4cccc(C(F)(F)F)c4)CC3)c12 | - | 25.7 | - | - | - | 46.5
Cc1ccsc1CN(C)CC(=O)NCC(=O)Nc1ccc(F)c(F)c1F | - | - | - | - | - | -
CCOC(=O)C1=C(COC(=O)/C=C/c2ccccc2Cl)NC(=O)NC1C (centres undefined) | - | - | - | - | - | -
COc1ccc(C(C(=O)OC(C)CN(C)C)c2ccccc2)cc1 (centres undefined) | - | - | - | - | - | 31.9
Cc1cc(/C=N/n2cnnc2)c(C)n1-c1ccc(Cl)cc1 | - | - | - | - | - | -
COc1ccc(NC(=O)COc2ccc3c(C)cc(=O)oc3c2)cc1S(=O)(=O)N1CCCCC1 | - | - | - | - | - | -
Cc1cc(C(=O)Nc2ccc(S(=O)(=O)N3CCCC3)cc2)cs1 | - | 25.2 | - | - | - | -
CCCCCN(C(=O)CCC(=O)OCC(=O)c1c(C)cc(C)cc1C)c1c(N)n(CCCC)c(=O)[nH]c1=O | - | - | - | - | - | -
COc1ccc(-c2ccc(N3C(c4ccsc4)=Cc4ccc(F)cc4C3c3c[nH]c4ccccc34)cc2)cc1 (centres undefined) | . | - | - | - | . | .
CC(=O)N1CCN(C(=O)c2[nH]c(C(F)(F)F)nc2-c2ccccc2)CC1 | - | - | - | - | - | -
O=C(CC1NCCc2ccccc21)Nc1ccccc1 (centres undefined) | - | - | - | - | - | -
CCN(CC1CCCN(CCc2cccc(OC)c2)C1)C(=O)c1ccoc1C (centres undefined) | - | - | - | - | - | -
O=C(CCc1ccccc1)NNC(=S)NC(=O)c1ccccc1 | - | - | - | - | - | -
Cn1c(CC(=O)NN)c(Sc2ccccc2)c2ccccc21 | - | - | - | - | - | -
O=C(N/N=C/c1ccc(O)cc1)c1ccc(COc2cc(Cl)ccc2Cl)o1 | - | - | - | 15.5 | 35.7 | -
COc1ccc(C2NC(=O)C(C#N)=C(S)N2c2ccc(C)cc2)cc1OC (centres undefined) | - | - | - | - | - | -
O=C(COc1c(F)c(F)cc(F)c1F)NC(=O)NC1CCCC1 | - | - | - | - | - | 31
CC(O)(C#CCN1CCCCCC1)c1ccccc1 (centres undefined) | - | - | - | - | - | 41
O=C1C(=Cc2cccn2-c2ccccc2)C(=O)c2ccccc21 | - | - | - | 15 | - | -
CCOC(=O)C1CCCN(C(=O)Cn2nc(C)n3c(cc4c(OC)cccc43)c2=O)C1 (centres undefined) | - | - | - | - | 21 | -
O=S(=O)(c1ccc(N2CCN(c3ccc(F)cc3)CC2)cc1)N1CCCC1 | - | - | - | - | - | -
CCNC(=O)c1ccc(NC(=O)CC2SC(N3CCCC3)=NC2=O)cc1 (centres undefined) | 28 | - | - | - | - | -
COc1ccc(C2=NOC(Cn3nc(C(=O)NCc4ccco4)cc3-c3ccccc3)C2)cc1 (centres undefined) | - | - | - | - | - | 33
CN(C)CCN(C)C1CN(Cc2ccc([N+](=O)[O-])cc2)S(=O)(=O)C1 (centres undefined) | - | - | - | - | - | -
O=S1(=O)C[C@H](N2CCCC2)[C@@H](COCc2ccccc2)N1 | - | 24.8 | - | - | - | -
C=CCNS(=O)(=O)c1cc2c3c(c1)CCN3C(=O)CC2 | - | - | - | - | - | -
O=C(c1cccs1)N1CCN(S(=O)(=O)c2cccc(Cl)c2Cl)CC1 | - | - | - | - | - | -
CCN(CC)C(=O)C1=C(C)N(CCCOC)C(=O)C(CC(=O)NCCc2ccccn2)C1 (centres undefined) | - | 29.9 | - | - | - | -
